# Measurements: PubChem BioAssay AID2717 (Broad Institute, 2010)
# Hit rate of the full screen: of about 300,000 compounds, about 3,200 (1.1%) were called active. The entries come from a sample that favours actives as a whole. Values without a mark were called inactive. Cut-off read from the data, not from the text of the source: active = inhibition above about 75%; inconclusive = no clear call, values can overlap the other calls; inactive = below that; tested in HMLE shEcad cells.
# Test: cancer stem cell viability inhibitors, primary screen, luminescence (AID 2717)
# Settings: cancer stem cell-like cells viability, at 7.5 µM, hits give high values
row,Compound,inhibition
1,CCC(=O)/C(=C(/O)c1ccccc1)c1nc2ccccc2[nH]1,-8.67%
2,CC(NC(=O)COC(=O)Cn1cc(C(F)(F)F)ccc1=O)c1ccccc1 (stereo not given),-18.4%
3,O=c1ccc2c(-c3ccccc3S(=O)(=O)O)c3ccc(O)c(O)c3oc-2c1O,25.4%
4,CC(C)Cn1c(SCC(=O)Nc2ccc(Cl)cc2F)nc(O)cc1=O,-7.16%
5,Cc1noc(C)c1NC(=O)Nc1ccc2c(c1)C(=O)N([C@H](C)CO)C[C@H](C)[C@@H](CN(C)S(=O)(=O)c1cn(C)cn1)O2,-15.6%
6,CN1CCN(c2ccc(S(=O)(=O)Nc3ccccc3)cc2[N+](=O)[O-])CC1,49.9%
7,CCOC(=O)C1=C(NC(=S)NC(=O)c2ccccc2)c2ccccc2CC1(C)C,3.23%
8,CCOC(=O)c1c(-c2ccccc2)oc2cc(Br)c(O)c(C=O)c12,100% (active)
9,CCN(CC)c1ccc(/C=N/NC(=O)CNC(=O)c2cccnc2)cc1,-7.16%
10,COc1ccc(/C=C/c2nnc(NC(=O)C(C)C)s2)cc1,-1.02%
11,COc1ccc(N2CCN(C(CNS(=O)(=O)c3ccc(C)cc3)c3ccccc3)CC2)cc1 (stereo not given),20.2%
12,Cc1cccc(-n2ncc3c(=O)[nH]c(SCC(=O)Nc4cc(C)on4)nc32)c1,-7.48%
13,C[C@H](CO)N1C[C@H](C)[C@@H](CN(C)S(=O)(=O)c2ccc(F)cc2)Oc2c(NC(=O)Nc3ccccc3)cccc2C1=O,-11.6%
14,C[C@H](CO)N1C[C@H](C)[C@@H](CN(C)S(=O)(=O)c2ccc(F)cc2)Oc2ccc(NC(=O)CCC(F)(F)F)cc2C1=O,4.59%
15,O=[N+]([O-])c1cc(S(=O)(=O)Nc2cccc(Cl)c2)ccc1N=Nc1c(O)[nH]c2ccccc12,96.2% (active)
16,COc1cc(OC)cc(C(=O)N[C@H](C(=O)NNC(=O)c2ccc(Br)cc2)C(C)C)c1,-10.3%
17,Cn1cncc1C#Cc1c(-c2ccsc2)sc2ccccc12,107% (active)
18,CCCNC(=O)c1c(N)n(-c2ccc(S(N)(=O)=O)cc2)c2nc3ccccc3nc12,0.593%
19,O=S(=O)(c1ccccc1)c1nc(-c2ccccc2)oc1NCCCN1CCOCC1,-5.33%
20,CSc1ncc(Cl)c(C(=O)Nc2cc(C)ccc2C)n1,4.07%
21,COc1cc(NC(=O)COC(=O)c2ccc([N+](=O)[O-])s2)cc(OC)c1OC,-12.6%
22,CC(=O)Nc1cccc(Nc2nc(-c3cccs3)nc3ccccc23)c1,33.9%
23,O=C(c1ccc(S(=O)(=O)NCc2ccco2)cc1)N1CCN(c2ccccc2)CC1,-16.3%
24,Cc1cc(C)cc(NS(=O)(=O)c2ccc(Oc3ncc(C(F)(F)F)cc3Cl)cc2)c1,118% (active)
25,Cc1ccc(CSc2nc(-c3ccccc3)c(C#N)c(=O)[nH]2)cc1,27.6%
26,O=C(COC(=O)c1ccc2c(c1)OCCO2)NCc1ccccc1Cl,-17.4%
27,Cc1cc(C)nc(S/C=C/C(=O)c2ccccc2)n1,49.1%
28,O=S(=O)(Nc1ncnc2sccc12)c1cccc(F)c1,-7.13%

row,Compound,inhibition
1,COC(=O)CSc1ncnc2c1cnn2-c1ccc(C)cc1C,8.04%
2,COc1cccc(C2=CC(=O)C[C@H](c3ccc(OC)c(OC)c3)C2)c1,-9.08%
3,CCCC(CNC(=O)COC(=O)C1=NNC(=O)CC1)c1ccc(Cl)cc1Cl (stereo not given),-14.7%
4,COc1ccc(/C=N/Nc2nc3ccccc3c(=O)[nH]2)cc1,13%
5,O=C(Nc1ncc([N+](=O)[O-])s1)C1COc2ccccc2O1 (stereo not given),54.2%
6,O=C(NCC#CCSc1nnc(-c2cccc3ccccc23)o1)c1cccs1,44.4%
7,CN(Cc1ccccc1)C(=O)COC(=O)/C=C/c1ccc2c(c1)OCO2,-12%
8,Cc1cc(OCCN2CCCC2)ccc1C(C)C,1.11%
9,O=C(CSc1ccc(-c2ccc(Br)cc2)nn1)NCC1CCCO1 (stereo not given),1.96%
10,Cc1nc2ccc(NC(=O)c3cccc(S(=O)(=O)N4CCOCC4)c3)cc2s1,-13.4%
11,CC(C)(C)OC(=O)NCCCCCNC(=O)c1[nH]cnc1C(=O)Nc1nccs1,0.813%
12,COc1ccc(-c2cc(C(F)(F)F)nc(S(C)(=O)=O)n2)cc1OC,94.1% (active)
13,Cc1ccc(/C=N/NC(=O)COc2ccccc2-c2ccccc2)cc1,114% (active)
14,COc1ccc(NC(=O)/C(Cl)=C(/Cl)S(=O)Cc2ccc(C)cc2)cn1 (stereo not given),112% (active)
15,O=C(/C=C/c1ccc2c(c1)OCCO2)c1ccc(O)cc1,19.1%
16,COC(=O)/C=C\C(=O)Nc1cccc([N+](=O)[O-])c1,88.5% (active)
17,Cc1ccc(N2C(=O)C3C4C=CC(CC4)C3C2=O)cc1Cl (stereo not given),51.3%
18,CC(=O)Nc1ccc(/C=C/C(=O)c2ccccc2)cc1,2.62%
19,Cc1cc(-c2n[nH]c(=S)n2/N=C/C(Br)=C/c2ccccc2)n[nH]1,82.9% (active)
20,S=c1[nH]nc(-c2cc(-c3ccccc3)n[nH]2)n1/N=C/c1c2ccccc2cc2ccccc12,48%
21,Cc1cccc(C)c1NC(=O)CNC(=O)c1ccc2c(c1)OCCO2,14.6%
22,OC(COc1cccc2ccccc12)CN1CCN(c2ccccn2)CC1 (stereo not given),-5.87%
23,CCOC(=O)C1CCCN(C(=O)CSc2nnc3nc(C)cc(C)n23)C1 (stereo not given),8.11%
24,CCN1C(=O)/C(=C\N2CCOCC2)SC1=S,-22.1%
25,Cc1cccc(NC(=O)c2sc(-c3ccccc3)nc2-c2ccc([N+](=O)[O-])cc2)c1,12.3%
26,Cn1c(CC(=O)NNC(=O)c2ccccc2F)nc2ccccc21,-2.01%
27,CCc1ccc(NC(=O)COC(=O)c2cccs2)cc1,-11.1%
